The text below walks through data of PubChem BioAssay (EPA / NIEHS).

One assay deals with DIO2 (gene 1734). Put plainly: CCTE_GLTED_hDIO2: CCTE's human Deiodinase 2 (DIO2) Inhibition Assay, Great Lakes Toxicology and Ecology Division (GLTED) Lab (AID 2284050; active = hit-call score of the fitted dose curve at least 0.9, where 1 is the maximum). The essentials:
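Readout: absorbance from Sandell-Kolthoff detection of free iodide released by human DIO2 during a 3 h incubation with chemical. Cell-free format, n=3; activity fitted relative to DMSO negative control.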

A short description of assay [1]: CCTE_Shafer_MEA_dev_per_burst_spike_percent: CCTE's Neural Network Formation Assay for Percent of Spikes in a Burst, Shafer Lab (AID 2284032).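 As to AC50: fitted as a decrease in burst spike percentage below DMSO baseline.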 A digest of the protocol: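 Value is trapezoidal AUC over recordings on days 5, 7, 9 and 12 of the well-mean fraction of spikes falling in single-electrode bursts; rat cortical cultures exposed continuously from plating, treatment renewed DIV 5 and 9, fitted downward against DMSO.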

A short description of assay [2]: CCTE_Shafer_MEA_dev_burst_rate: CCTE's Neural Network Formation Assay for Burst Rate, Shafer Lab (AID 2284042).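 As to AC50: potency for loss of burst rate below DMSO control.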 The essentials:
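Developmental network assay measuring how 12-day exposure of rat cortical neuron cultures alters bursting on extracellular MEA recordings. Values are AUC of well-mean burst rate across four recording days, relative to DMSO vehicle.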

Assay [3] can be described thus: CCTE_Shafer_MEA_dev_per_burst_interspike_interval: CCTE's Neural Network Formation Assay for Burst Interspike Interval, Shafer Lab (AID 2284044).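 As to AC50: potency for a decrease of within-burst interspike interval below DMSO level.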 A digest of the protocol:
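Mean interspike interval within single-electrode bursts, averaged over bursting electrodes, from rat cortical cultures on MEA plates recorded on days 5, 7, 9 and 12. Continuous compound exposure from plating; trapezoidal AUC fitted downward relative to DMSO.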

Assay [4] is described as follows: CCTE_Shafer_MEA_dev_burst_duration_mean: CCTE's Neural Network Formation Assay for Mean Burst Duration, Shafer Lab (AID 2284045).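 As to AC50: curve fitted for loss meaning shorter burst duration than DMSO.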 The essentials: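 Mean single-electrode burst duration (first to last spike), averaged over bursting electrodes per well, then integrated as area-under-curve across recordings at days 5, 7, 9 and 12. Rat cortical cultures on MEAs, compound present from plating, refreshed at feeds.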

Assay [5] in a line: CCTE_Shafer_MEA_dev_interburst_interval_mean: CCTE's Neural Network Formation Assay for Mean Interburst Interval, Shafer Lab (AID 2284046).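 Also: well-mean interburst interval of bursting electrodes as AUC over four recording days; curve fitted for decrease in interburst interval relative to DMSO.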 The essentials:
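Network formation assay in primary rat cortical cultures, exposed from DIV 0 to 12. Mean interburst interval per well, integrated as AUC over four recordings.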

A short description of assay [6]: CCTE_Shafer_MEA_dev_inter_network_spike_interval_mean: CCTE's Neural Network Formation Assay for Mean Inter-network Spike Interval, Shafer Lab (AID 2284047). The essentials: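 Compound was given at plating to primary rat cortical neurons and renewed with full medium changes on DIV 5 and 9. Extracellular activity was recorded on days 5, 7, 9, 12; AUC values were fitted for loss relative to DMSO control.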

The nature of assay [7]: CCTE_Shafer_MEA_dev_network_spike_number: CCTE's Neural Network Formation Assay for Number of Network Spikes, Shafer Lab (AID 2284048).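 Also: synchronized bursts across electrodes counted on days 5 7 9 12 and integrated as AUC.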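 As to AC50: fit as a loss of signal meaning fewer network spikes than DMSO.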 The essentials:
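Number of network spikes (coordinated firing across electrodes) recorded on days 5, 7, 9 and 12 and summarised as area under the curve. Rat cortical cultures on MEA, continuous compound exposure with full medium/treatment exchange at DIV 5 and 9.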

A short description of assay [8]: CCTE_Shafer_MEA_dev_network_spike_peak: CCTE's Neural Network Formation Assay for Mean Number of Electrodes in Network Spike, Shafer Lab (AID 2284049).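 As to AC50: fitted for loss of signal meaning fewer electrodes in network spikes than DMSO.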 The essentials:
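Rat cortical primary culture, 1.5 x 10^5 cells/well, 48-well MEA (16 electrodes/well). Dosing day 0 through DIV 12, full media/compound exchange DIV 5, 9. AxIS adaptive spike detection; AUC over days 5/7/9/12; loss-of-signal vs DMSO.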

Assay [9] is described as follows: CCTE_Shafer_MEA_dev_spike_duration_mean: CCTE's Neural Network Formation Assay for Mean Spike Duration, Shafer Lab (AID 2284051).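 As to AC50: potency for a decrease in mean network spike duration versus DMSO.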 The essentials: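 With DMSO as baseline, loss of mean network spike duration was scored from extracellular recordings of rat cortical neurons on MEA plates. Exposure spanned plating to DIV 12; the four recording days were collapsed into one AUC value.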

Assay [10] can be described thus: CCTE_Shafer_MEA_dev_network_spike_duration_std: CCTE's Neural Network Formation Assay for Standard Deviation of Network Spike Duration, Shafer Lab (AID 2284052).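 Also: hits are decreases in network spike duration SD versus DMSO vehicle.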 A digest of the protocol:
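Developing networks of rat cortical neurons were exposed over twelve days in vitro on 48-well MEA plates. Trapezoidal AUC of recordings (DIV 5–12) was analysed for signal loss relative to DMSO vehicle.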

The nature of assay [11]: CCTE_Shafer_MEA_dev_active_electrodes_number: CCTE's Neural Network Formation Assay for Number of Active Electrodes, Shafer Lab (AID 2284040; active = hit-call score of the fitted dose curve at least 0.9, where 1 is the maximum;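 as to AC50: potency for loss of active electrodes versus DMSO so lower counts are hits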). A digest of the protocol: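 Developing rat cortical networks on MEAs, exposed DIV 0–12. Value is the AUC of active-electrode counts (≥5 spikes/min) from days 5, 7, 9, 12, relative to DMSO.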
A short description of assay [12]: CCTE_Shafer_MEA_dev_bursting_electrodes_number: CCTE's Neural Network Formation Assay for Number of Bursting Electrodes, Shafer Lab (AID 2284043; active = hit-call score of the fitted dose curve at least 0.9, where 1 is the maximum;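 as to AC50: potency is for loss of bursting electrodes relative to DMSO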). A digest of the protocol:
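Number of electrodes reaching ≥1 burst every 2 min was recorded at DIV 5, 7, 9 and 12 and collapsed as trapezoidal area under the curve. Cultures were rat cortical neurons on MEA plates, dosed continuously from plating with medium and treatment refreshed on DIV 5 and 9.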

The target of assay [13] is Estrogen receptor (Homo sapiens) (UniProt P03372). In words: CCTE_Deisenroth_AIME_384WELL_LUC_Active: CCTE's 384-well Estrogen Receptor Transactivation Assay with AIME metabolic competence (ERTA luciferase; metabolism positive), Deisenroth Lab (AID 2284030; active = hit-call score of the fitted dose curve at least 0.9, where 1 is the maximum). A digest of the protocol: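 VM7Luc4E2 breast cells were given, for 24 hours, medium pre-incubated for 2 hours with parent chemical (0.002-200 uM, 10 concentrations) and alginate-encapsulated phenobarbital/beta-naphthoflavone-induced rat hepatic S9. Luciferase gain of signal was fitted against 17beta-estradiol; n=4 or more.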
Estrogen receptor (Homo sapiens), sequence (P03372 whole entry, looked up): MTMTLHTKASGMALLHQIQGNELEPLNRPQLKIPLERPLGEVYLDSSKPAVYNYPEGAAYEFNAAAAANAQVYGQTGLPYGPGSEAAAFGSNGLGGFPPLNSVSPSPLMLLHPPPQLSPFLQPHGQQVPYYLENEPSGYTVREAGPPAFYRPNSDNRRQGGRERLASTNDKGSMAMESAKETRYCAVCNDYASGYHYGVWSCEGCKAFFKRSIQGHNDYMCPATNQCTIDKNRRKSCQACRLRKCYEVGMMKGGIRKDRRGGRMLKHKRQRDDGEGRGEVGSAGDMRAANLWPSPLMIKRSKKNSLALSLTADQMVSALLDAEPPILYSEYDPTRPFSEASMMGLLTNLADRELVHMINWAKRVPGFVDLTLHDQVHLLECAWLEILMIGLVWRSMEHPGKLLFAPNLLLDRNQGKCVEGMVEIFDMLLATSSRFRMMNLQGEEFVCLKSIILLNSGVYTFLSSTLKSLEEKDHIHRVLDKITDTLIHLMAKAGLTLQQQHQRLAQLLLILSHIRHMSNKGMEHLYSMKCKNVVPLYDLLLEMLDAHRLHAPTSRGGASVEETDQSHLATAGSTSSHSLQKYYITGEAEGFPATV

The target is the same in assay [14]. In words: CCTE_Deisenroth_AIME_384WELL_LUC_Inactive: CCTE's 384-well Estrogen Receptor Transactivation Assay without AIME metabolic competence (ERTA luciferase; metabolism negative), Deisenroth Lab (AID 2284038; active = hit-call score of the fitted dose curve at least 0.9, where 1 is the maximum;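 also: VM7Luc4E2 breast cells given medium preincubated 2 h with S9-free microspheres; hits raise estrogen receptor luciferase signal so potencies reflect agonists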). The essentials: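 Metabolism-negative mode: AIME lids stamped in alginate-water, no hepatic S9. 2 h chemical incubation → medium onto VM7Luc4E2 ERTA, 24 h. Readout luciferase luminescence; gain-of-signal fit vs 17beta-estradiol. Conc. 0.002 - 200 uM.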

Assay [15] shares this target. In words: CCTE_Deisenroth_AIME_384WELL_LUC_Shift: CCTE's 384-well Estrogen Receptor Transactivation Assay with AIME metabolic competence data shift (ERTA luciferase; difference in metabolism positive and negative), Deisenroth Lab (AID 2284041).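 Also: shift is response with S9 minus without S9 so positive means metabolism raised ER signal.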 A digest of the protocol:
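Test chemicals (0.002–200 uM, 10-point) were pre-incubated 2 h with alginate microspheres containing phenobarbital/beta-naphthoflavone-induced male Sprague Dawley rat liver S9 or water, then medium was transferred to VM7Luc4E2 cells for 24 h luciferase readout; shift = S9-positive minus S9-negative normalized response.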

Assay [16] in a line: CCTE_Deisenroth_AIME_384WELL_CTox_Inactive: Cytotoxicity Assessment (CTOX) in CCTE's 384-well Estrogen Receptor Transactivation Assay without AIME metabolic competence (metabolism negative), Deisenroth Lab (AID 2284039; active = hit-call score of the fitted dose curve at least 0.9, where 1 is the maximum;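 also: cell viability via live-cell protease substrate cleaved to fluorescent probe; cells exposed 24 h to medium preincubated 2 h with alginate-water beads without S9; loss of fluorescence signal means loss of viability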). A digest of the protocol: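 Fluorescence from a live-cell protease substrate, read after 24 h in VM7Luc4E2 cells, indicated viability. Test medium came from a 2 h AIME step without hepatic S9 (alginate-water microspheres); concentrations spanned 0.002 - 200 uM, single technical replicate per run.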

Each structure is given as a SMILES string. Several values for one entry are separate records, joined by “and”; a condition that tells them apart may be missing. Equal entries are not always repeated. Records with an inconclusive call do not appear. A structure can be active in one record and inactive in another. Activity calls are given as the source filed them. The calls were made as follows, unless noted: active = hit-call score of the fitted dose curve at least 0.9, where 1 is the maximum; inactive = score below 0.9.

As to `CC#Cc1cc(C)nc(Nc2ccccc2)n1`, the AC50 with DIO2 (gene 1734) was 22.2 µM (active).

For `O=C(O)C(F)(F)C(F)(F)C(F)(F)C(F)(F)C(F)(F)F`, the compound was classed as inactive in [1], in assay [2], in assay [3], in assay [4], in [5] and in [6]. Moreover, the call in [7], in assay [8], in assay [9] and in assay [10] was inactive.

In the case of `NS(=O)(=O)C(F)(F)C(F)(F)C(F)(F)C(F)(F)C(F)(F)C(F)(F)C(F)(F)C(F)(F)F`, the AC50 in [1] was 15 µM (active); in [11], 6.65 µM (active); in assay [12] it was 4.13 µM (active) and 1.93 µM (active); in assay [8], 26.7 µM (active); in assay [9], 23.3 µM (active). Also, the result in [1], in assay [11], in [2], in [3], in assay [4] and in assay [5] was inactive. Moreover, the result in assay [6], in assay [7], in assay [8], in [9] and in assay [10] was inactive.

As to `O=C(O)C(F)(F)C(F)(F)C(F)(F)C(F)(F)C(F)(F)C(F)(F)C(F)(F)C(F)(F)C(F)(F)F`, in the assay on DIO2 (gene 1734), the AC50 was 100 µM (active) and 71.6 µM (active).

Consider `ClC1=C(Cl)[C@]2(Cl)[C@@H]3[C@@H]4C[C@@H]([C@H]5O[C@@H]45)[C@@H]3[C@@]1(Cl)C2(Cl)Cl`, for which the AC50 was 24.2 µM (active) in assay [1]; 5.67 µM (active) in assay [2]; 10.2 µM (active) in assay [12]; 4.03 µM (active) in assay [3]; 0.492 µM (active) in assay [7]; 10.8 µM (active) in assay [8]. Further, the AC50 was 23.9 µM (active) in [9] and 3.38 µM (active) in assay [10]. For the same compound, the call in assay [4], in assay [5] and in [6] was inactive.

Take `Nn1cnnc1`: the result in assay [13] and in assay [14] was inactive. The AC50 in [15] was 72.4 µM (active).

In the case of `C1CC2OC2CC1C1CO1` (centres undefined), the compound was called inactive in [13], in [14], in assay [16] and in assay [15].

As to `ClC(Cl)=C(c1ccc(Cl)cc1)c1ccc(Cl)cc1`, the AC50 was 5.67 µM (active) in assay [1]; 4.01 µM (active) in [11]; 4.06 µM (active) in [2]; 5.08 µM (active) in assay [12]; 7.73 µM (active) in assay [3]; 7.75 µM (active) in [5]. Moreover, the figures for the AC50 in [7], in assay [8] and in assay [9] were 1.23 µM (active), 4 µM (active) and 3.8 µM (active), respectively. Further, the compound was classed as inactive in assay [4] and in assay [6].

Turning to `CCOP(=S)(OCC)SCSC(C)(C)C`, the AC50 was 23.1 µM (active) and 27.1 µM (active) in [1]; 18.2 µM (active) and 16.1 µM (active) in [11]; 23.2 µM (active) in assay [2]; 23.1 µM (active) and 16.5 µM (active) in assay [12]; 17.4 µM (active) in assay [3]; 23.5 µM (active) in assay [4]. The AC50 in assay [5] is 23 µM (active) and 28.4 µM (active); in assay [7] it was 18.9 µM (active); in assay [8] it was 23.1 µM (active) and 13.9 µM (active); in [9] it was 13.9 µM (active) and 21.9 µM (active); in assay [10] it was 16.2 µM (active). The result in assay [2], in assay [3], in assay [4], in assay [6], in assay [7] and in [10] was inactive.

As to `Clc1ccc(Cl)cc1`, the compound was called inactive in [13], in [14], in assay [16] and in [15].

`Sc1ccccc1`: the compound was called inactive in [13], in [14] and in assay [15].

On to `CCCCCCCCCC[N+](C)(C)CCCCCCCCCC`, for which the AC50 with DIO2 (gene 1734) is 62.7 µM (active).

With `C=CC(N)=O`, the compound was called inactive in assay [1], in assay [11], in assay [2], in [12], in [3] and in assay [4]. Besides, the result in assay [5], in assay [6], in [7], in assay [8], in assay [9] and in [10] was inactive.
